# This is a sample that favours compounds with a hit; in the whole collection about 1.1% have one here.
# p97 inhibitor: blocks human p97 ATPase activity; P55072; AID 1481; 220,000 compounds, 0.42% hits; recombinant p97 ATPase, Kinase-Glo ATP luminescence, 3 h; inhibition, % at 8 µM; in the data active = inhibition above about 15%;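 note: 0% = DMSO vehicle and 100% = wells lacking enzyme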
# S1P3 antagonist: blocks the human S1P3 receptor; CHO S1P3 NFAT-BLA reporter, FRET fluorescence, antagonist mode; 170,000 compounds, 0.27% hits; Q99500; inhibition, % at 4.98 µM;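 active = inhibition above the plate cutoff, the mean inhibition of test wells on that plate plus 3 SD, cut at about 28% in these data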;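 note: cells challenged with S1P at its EC80 of 0.8 µM; blue over green emission ratio from cleaved BLA substrate after 4 h stimulation; 0% = S1P-stimulated wells and 100% = unstimulated DMSO-only wells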
# UBC9 SUMO inh: SUMOylation inhibition. HTRF SUMOylation assay, SAE1/SAE2 + UBC9, in vitro. 290,000 compounds, 0.36% hits. inhibition, % at 35 µM; in the data active = inhibition above about 50%, passing the limit was not always enough
# Target sequence (P63279 whole entry, looked up): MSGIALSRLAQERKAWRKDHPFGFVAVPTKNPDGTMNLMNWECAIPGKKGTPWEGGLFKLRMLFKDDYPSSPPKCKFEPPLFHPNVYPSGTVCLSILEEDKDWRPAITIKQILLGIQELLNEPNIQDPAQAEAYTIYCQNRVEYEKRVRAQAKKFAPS
# S1P4 antagonist: blocks the human S1P4 receptor. inhibition, % at 4.98 µM. 220,000 compounds, 0.26% hits. S1P4-expressing cells, antagonist mode, reporter read-out. O95977; in the data active = inhibition above about 29%;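 note: 0% = wells stimulated with agonist and 100% = vehicle wells without agonist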
# DTT redox prof: compounds producing H2O2 with reducing agent – biochemical, NIH compound library profiling, artefact control for MLSCN library redox annotation, primary screen | DTT-dependent redox cycling H2O2, phenol red/HRP absorbance; 100% = 100 µM peroxide control, 0% = buffer | activation, % at 10 µM | 200,000 compounds, 0.03% hits | AID 878;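 active = activation of at least 50% relative to the plate's high and low controls in the primary single-dose screen; inactive = activation below 50%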;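 note: compound incubated with DTT at 0.8 mM final as the reducing agent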
# S1P4 agonist: human S1P4 receptor agonism. 220,000 compounds, 0.35% hits. AID 1509. S1P4-expressing cell line, agonist reporter assay. activation, % at 4.98 µM. O95977; in the data active = activation above about 11%;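 note: 0% = DMSO vehicle and 100% = reference agonist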
# S1P4 agonist cf: human S1P4 agonism, confirmation; shares compounds with S1P4 agonist; S1P4 agonist cell-based reporter assay; activation, % at 4.98 µM; 740 compounds, 7% hits; in the data active = activation above about 12%;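 note: 0% = vehicle and 100% = full reference agonist response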
# S1P1 agonist: counter-screen for S1P4 agonists: agonists of human S1P1; shares compounds with S1P4 agonist; activation, % at 4.98 µM; 740 compounds, 4% hits; S1P1 agonist cell-based assay, activation; AID 1563; in the data active = activation above about 21%;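 note: 0% = vehicle wells and 100% = reference agonist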
# Target sequence (P21453 whole entry, looked up): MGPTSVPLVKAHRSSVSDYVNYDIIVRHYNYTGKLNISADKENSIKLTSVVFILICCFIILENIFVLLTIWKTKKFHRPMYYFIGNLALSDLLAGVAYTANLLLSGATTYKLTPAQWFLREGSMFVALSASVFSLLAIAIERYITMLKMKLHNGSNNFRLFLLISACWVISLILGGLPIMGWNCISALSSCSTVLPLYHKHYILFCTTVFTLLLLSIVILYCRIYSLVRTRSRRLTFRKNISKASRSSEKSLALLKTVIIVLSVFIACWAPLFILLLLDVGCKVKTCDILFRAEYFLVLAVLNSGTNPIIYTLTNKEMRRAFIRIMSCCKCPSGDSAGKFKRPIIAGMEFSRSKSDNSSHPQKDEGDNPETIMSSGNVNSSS
# * = called active by the depositor; nt = not tested or not shown.
SMILES,p97 inhibitor,S1P3 antagonist,UBC9 SUMO inh,S1P4 antagonist,DTT redox prof,S1P4 agonist,S1P4 agonist cf,S1P1 agonist
Cn1c(COc2ccc3ccccc3c2)nnc1SCC(=O)OC1CCCCC1,-12,nt,-16,-17,2,0,nt,nt
N#Cc1cc(Cl)c(N2CCOCC2)cc1C#N,-6,nt,2,-14,0,0,nt,nt
COCCNC(=O)c1ccccc1NC(=O)Cc1ccccc1[N+](=O)[O-],5,-6,-18,-1,-2,235*,-3,-7
Cc1cc(C)nc(NC(=O)/C=C/c2ccccc2Cl)n1,1,nt,19,4,3,-1,nt,nt
Cc1ccc(C(=O)/C=C2/NC(=O)CS2)cc1,1,nt,-7,-1,4,20*,-2,-3
COc1ccc(CC(C)N2CCN(c3cccc(C(F)(F)F)c3)CC2)cc1OC (configuration not stated),-7,nt,8,-13,0,2,nt,nt
Cc1ccc(S(=O)(=O)NC(C)C(=O)NC(C)c2cccs2)cc1 (configuration not stated),nt,nt,12,nt,nt,nt,nt,nt
N=c1oc2cc(O)ccc2cc1C(=O)Nc1ccc(Br)cc1,nt,nt,26,nt,nt,nt,nt,nt
CCOc1ccc(NC(=O)Nc2cccn(Cc3ccccc3)c2=O)cc1,2,9,44,-10,0,38*,-1,0
O=C(CSc1nnc(CNC(=O)c2cccs2)o1)Nc1ccccc1,12,-16,15,-6,-1,12*,0,-5
Nc1nnc(SCC(=O)OCC(=O)Nc2ccc(Br)cc2)s1,3,-21,5,-11,0,62*,-2,-5
COc1ccc(CN2CN(c3ccc(Cl)cc3)C(=O)N(n3cnnc3)C2)cc1,3,nt,27,-12,2,0,nt,nt
O=C1c2cccc3cc([N+](=O)[O-])cc(c23)C(=O)N1CCN1CCCC1,3,-14,28,-64,nt,24*,23*,92*
Cn1c(CCc2nc3ccccc3[nH]2)nnc1SCC#N,-8,-12,-1,1,-1,-1,nt,nt
COc1ccc(OC)c(/C=N/NC(=O)Cc2nc3ccccc3[nH]2)c1,4,3,-3,-27,-1,12*,-2,-8
O=c1c2[nH]c3ccc(F)cc3c2ncn1CC1CCCO1 (configuration not stated),-1,-7,-9,5,nt,38*,-2,1
CCOC(=O)c1sc(NC(=O)CSc2n[nH]c(-c3ccccc3)n2)c(C#N)c1C,1,-6,15,-10,0,1,nt,nt
C/C(=N\NC(=O)C(C)n1nc(C)c([N+](=O)[O-])c1C)c1ccccc1O (configuration not stated),5,0,-6,-13,0,103*,-1,10
COc1ccc2nc(Nc3nc(C)c(C(C)=O)s3)sc2c1,2,16,-85,-13,-1,1,nt,nt
Cc1ccc(S(=O)(=O)N(C)C)cc1-n1c(SCC(=O)Nc2ccc(F)cc2)nc2ccccc2c1=O,7,-3,-18,-13,0,11*,-2,1
CC(CNC(=O)c1ccc(OC2CCN(Cc3ccccn3)CC2)cc1)c1ccccc1 (configuration not stated),nt,nt,8,nt,nt,nt,nt,nt
CCOC(=O)N1CCN(C(=O)c2cn(CCOC)c(=O)c3c2c2ccccc2n3C)CC1,-3,2,2,-12,0,0,nt,nt
O=C(/C=C/c1ccco1)Nc1ccccc1N1CCOCC1,7,-13,1,-23,0,20*,-1,-4
Cc1nn(C(C)C(=O)NCc2ccco2)c(C)c1[N+](=O)[O-] (configuration not stated),4,6,4,-3,0,4,nt,nt
COc1cc(C)nc(Nc2nc(C)c(C(C)=O)s2)n1,1,nt,32,-16,-1,12*,-3,0
SMILES,p97 inhibitor,S1P3 antagonist,UBC9 SUMO inh,S1P4 antagonist,DTT redox prof,S1P4 agonist,S1P4 agonist cf,S1P1 agonist
Cc1cc(OCC(=O)Nc2cc(C(C)(C)C)on2)ccc1[N+](=O)[O-],nt,nt,-16,nt,nt,nt,nt,nt
COc1cccc(NC(=O)CN(c2cccc(C(F)(F)F)c2)S(C)(=O)=O)c1,-4,2,-16,-5,-3,12*,-1,-2
Cc1ccc(S(=O)(=O)Nc2ncccn2)cc1,nt,nt,5,nt,nt,nt,nt,nt
CC(/C=N/n1c(-c2ccc(C)cc2)n[nH]c1=S)=C\c1ccco1,3,1,19,-3,1,1,nt,nt
Cc1ccc(S(=O)(=O)N2CCOCC2)c2nsnc12,-1,nt,7,-3,0,0,nt,nt
CC(C)(C)C(=O)Cn1c(=O)n(-c2ccc(F)cc2F)c(=O)c2sccc21,3,-15,15,0,0,95*,-3,4
CCCc1nn(C)c(C(N)=O)c1[N+](=O)[O-],4,1,31,-15,0,12*,-1,3
Cc1cccc(C)c1Nc1nnc(SCC(=O)c2ccc(Br)s2)s1,-1,-3,-4,-13,0,34*,-2,-1
O=S(=O)(NCC1CCN(Cc2ccccc2)CC1)c1ccccc1C(F)(F)F,nt,nt,2,nt,nt,nt,nt,nt
CCOC(=O)c1sc(NC(=O)c2ccccc2)cc1C,-1,nt,-9,3,0,-2,nt,nt
O=C(O)c1ccc(N/N=C/c2ccc(-c3ccccc3Cl)o2)cc1,4,-20,19,-18,nt,11*,8,18
Cc1ccc(OCCn2cc(/C=C3\C(=O)NN(c4ccccc4)C3=O)c3ccccc32)cc1,8,6,-5,5,2,14*,-2,-3
COc1cc(C(=O)NCc2nnc(SCC(=O)Nc3nccs3)o2)cc(OC)c1OC,2,-21,18,-20,0,13*,-3,-1
O=S(=O)(c1ccc(-c2cn3ccccc3n2)cc1)N1CCOCC1,0,nt,36,-6,0,68*,-2,3
CCn1c(CCC(=O)O)nc2cc(S(=O)(=O)N(C)C)ccc21,1,-9,6,11,0,0,nt,nt
Cc1ccccc1/C=N\NC(=O)c1ccc(Cn2cccn2)o1,1,13,5,-16,0,47*,-2,-3
O=C1C(c2ccc(F)cc2)N(Cc2ccc3c(c2)OCO3)C(=O)CN1C1CCCCC1 (configuration not stated),1,nt,23,-18,2,1,nt,nt
O=S(=O)(c1cccs1)N1CCN(CC(O)COc2cccc(Br)c2)CC1 (configuration not stated),0,nt,7,20,0,1,nt,nt
CN(C)c1ccnc(NCc2ccccc2)c1C#N,0,-17,15,-14,0,-1,nt,nt
Cc1ccc2nc(-c3ccc(NS(=O)(=O)c4ccc(F)c(F)c4)cc3)sc2c1,3,3,10,-1,0,30*,1,-3
O=C(Nc1ccc2ccccc2c1)N1CCN(c2ncccc2C(F)(F)F)CC1,-5,6,14,-14,2,16*,-1,2
O=[N+]([O-])c1ccc(Sc2ncc3ccccn23)nc1,6,-9,8,19,nt,0,nt,nt
CCCCNS(=O)(=O)c1ccc(NC(=O)C(Sc2ccccc2)c2ccccc2)cc1 (configuration not stated),2,-7,-24,-3,0,2,nt,nt

# Assay outcomes: PubChem BioAssay, several laboratories
